# Results: PubChem BioAssay AID1159580 (chemical genetic matrix, 2015)
# Values joined by “and” are separate entries in the source; they are usually repeats but may differ in a detail not shown here. Identical values can stand only once. Screen size: about 5,500 compounds; about 2,000 (36%) were called active. Another 18% or so got no clear call; they are omitted. Some of the results follow. Values without a mark were called inactive. Cut-off read from the data, not from the text of the source: active = normalized growth mostly below about 0.91 (no sharp cut-off); inconclusive = no clear call, values can overlap the other calls; inactive = mostly above about 0.92.
# Test: chemical genetic growth profiling, strain panel (AID 1159580);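 note: tested at 20 µM; growth read once vehicle control cultures reached saturation at 30 °C; 1 = growth at the plate median or of vehicle wells; lower values mean less growth of the strain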
# Conditions: growth OD
# [1] = S. cerevisiae deletion strains, locus YDL101C, strain DUN1, stronger effect = lower value
# [2] = S. cerevisiae deletion strains, locus YGR052W, strain FMP48, stronger effect = lower value
# [3] = S. cerevisiae deletion strains, locus YHR030C, strain SLT2, stronger effect = lower value
# [4] = S. cerevisiae deletion strains, locus YHR079C, strain IRE1, stronger effect = lower value
# [5] = S. cerevisiae deletion strains, locus YHR082C, strain KSP1, stronger effect = lower value
# [6] = S. cerevisiae deletion strains, locus YJL095W, strain BCK1, stronger effect = lower value
# [7] = S. cerevisiae deletion strains, locus YJR066W, strain TOR1, stronger effect = lower value
# [8] = S. cerevisiae deletion strains, locus YKL203C, strain TOR2, stronger effect = lower value
# [9] = S. cerevisiae deletion strains, locus YLR113W, strain HOG1, stronger effect = lower value
# [10] = S. cerevisiae deletion strains, locus YNL207W, strain RIO2, stronger effect = lower value
# [11] = S. cerevisiae deletion strains, locus YOR119C, strain RIO1, stronger effect = lower value
# [12] = S. cerevisiae deletion strains, locus YOR231W, strain MKK1, stronger effect = lower value
# [13] = S. cerevisiae deletion strains, locus YPL256C, strain CLN2, stronger effect = lower value
# [14] = S. cerevisiae deletion strains, locus YBR229C, strain ROT2, stronger effect = lower value
# [15] = S. cerevisiae deletion strains, locus YEL061C, strain CIN8, stronger effect = lower value
# [16] = S. cerevisiae deletion strains, locus YGR078C, strain PAC10, stronger effect = lower value
# [17] = S. cerevisiae deletion strains, locus YHR087W, strain rtc3, stronger effect = lower value
# [18] = S. cerevisiae deletion strains, locus YJR043C, strain POL32, stronger effect = lower value
# [19] = S. cerevisiae deletion strains, locus YJR075W, strain HOC1, stronger effect = lower value
# [20] = S. cerevisiae deletion strains, locus YKL190W, strain CNB1, stronger effect = lower value
# [21] = S. cerevisiae deletion strains, locus YLR039C, strain RIC1, stronger effect = lower value
# [22] = S. cerevisiae deletion strains, locus YLR058C, strain SHM2 (second series), stronger effect = lower value
# [23] = S. cerevisiae deletion strains, locus YLR085C, strain ARP6, stronger effect = lower value
# [24] = S. cerevisiae deletion strains, locus YLR262C, strain YPT6, stronger effect = lower value
# [25] = S. cerevisiae deletion strains, locus YML094W, strain GIM5, stronger effect = lower value
# [26] = S. cerevisiae deletion strains, locus YMR219W, strain ESC1, stronger effect = lower value
# [27] = S. cerevisiae deletion strains, locus YMR263W, strain SAP30, stronger effect = lower value
# [28] = S. cerevisiae deletion strains, locus YNL153C, strain GIM3, stronger effect = lower value
# [29] = S. cerevisiae deletion strains, locus YNL298W, strain CLA4 (second series), stronger effect = lower value
# [30] = S. cerevisiae deletion strains, locus YNL322C, strain KRE1, stronger effect = lower value
# [31] = S. cerevisiae deletion strains, locus YNR030W, strain Alg12, stronger effect = lower value
# [32] = S. cerevisiae deletion strains, locus YOL006C, strain TOP1, stronger effect = lower value
# [33] = S. cerevisiae deletion strains, locus YPL055C, strain LGE1, stronger effect = lower value
# [34] = S. cerevisiae deletion strains, locus YPL241C, strain CIN2, stronger effect = lower value
# [35] = S. cerevisiae deletion strains, locus YPR135W, strain CTF4, stronger effect = lower value
structure (smiles),measurement,setting,value
COc1ccc(Nc2nc(NC(=O)Nc3ccc(Cl)cc3)n[nH]2)cc1,normalized growth,"S. cerevisiae deletion strains, locus YAR019C, strain CDC15, stronger effect = lower value",0.996
same,normalized growth,"S. cerevisiae deletion strains, locus YBL105C, strain PKC1, stronger effect = lower value",0.994
same,normalized growth,"S. cerevisiae deletion strains, locus YBR135W, strain CKS1, stronger effect = lower value",1
same,normalized growth,"S. cerevisiae deletion strains, locus YBR136W, strain MEC1, stronger effect = lower value",0.992
same,normalized growth,"S. cerevisiae deletion strains, locus YBR160W, strain CDC28, stronger effect = lower value",1
same,normalized growth,"S. cerevisiae deletion strains, locus YDL017W, strain CDC7, stronger effect = lower value",1
same,normalized growth,"S. cerevisiae deletion strains, locus YDL028C, strain MPS1, stronger effect = lower value",0.986
same,normalized growth,[1],1
same,normalized growth,"S. cerevisiae deletion strains, locus YDL108W, strain KIN28, stronger effect = lower value",0.982
same,normalized growth,"S. cerevisiae deletion strains, locus YDL132W, strain cdc53, stronger effect = lower value",0.99
same,normalized growth,"S. cerevisiae deletion strains, locus YDL214C, strain PRR2, stronger effect = lower value",0.867
same,normalized growth,"S. cerevisiae deletion strains, locus YDR052C, strain DBF4, stronger effect = lower value",1
same,normalized growth,"S. cerevisiae deletion strains, locus YDR054C, strain cdc34, stronger effect = lower value",1
same,normalized growth,"S. cerevisiae deletion strains, locus YDR226W, strain ADK1, stronger effect = lower value",0.994
same,normalized growth,"S. cerevisiae deletion strains, locus YDR477W, strain SNF1, stronger effect = lower value",0.809
same,normalized growth,"S. cerevisiae deletion strains, locus YER123W, strain YCK3, stronger effect = lower value",0.715
same,normalized growth,"S. cerevisiae deletion strains, locus YER133W, strain GLC7, stronger effect = lower value",0.757
same,normalized growth,"S. cerevisiae deletion strains, locus YFL009W, strain cdc4, stronger effect = lower value",0.994
same,normalized growth,"S. cerevisiae deletion strains, locus YFL029C, strain CAK1, stronger effect = lower value",0.998
same,normalized growth,"S. cerevisiae deletion strains, locus YFR003C, strain YPI1, stronger effect = lower value",0.996
same,normalized growth,"S. cerevisiae deletion strains, locus YFR019W, strain FAB1, stronger effect = lower value",0.866
same,normalized growth,"S. cerevisiae deletion strains, locus YFR028C, strain CDC14, stronger effect = lower value",0.988
same,normalized growth,"S. cerevisiae deletion strains, locus YGR040W, strain KSS1, stronger effect = lower value",0.789
same,normalized growth,[2],0.788
same,normalized growth,"S. cerevisiae deletion strains, locus YGR092W, strain DBF2, stronger effect = lower value",0.793
same,normalized growth,[3],0.887
same,normalized growth,[4],0.893
same,normalized growth,[5],0.868
same,normalized growth,"S. cerevisiae deletion strains, locus YHR205W, strain SCH9, stronger effect = lower value",0.842
same,normalized growth,"S. cerevisiae deletion strains, locus YIL147C, strain SLN1, stronger effect = lower value",0.979
same,normalized growth,[6],0.861
same,normalized growth,"S. cerevisiae deletion strains, locus YJL128C, strain PBS2, stronger effect = lower value",0.957
same,normalized growth,"S. cerevisiae deletion strains, locus YJL157C, strain FAR1, stronger effect = lower value",0.88
same,normalized growth,"S. cerevisiae deletion strains, locus YJR016C, strain ILV3, stronger effect = lower value",0.991
same,normalized growth,"S. cerevisiae deletion strains, locus YJR066W, strain TOR1 (second series), stronger effect = lower value",0.758
same,normalized growth,[7],0.929
same,normalized growth,"S. cerevisiae deletion strains, locus YKL048C, strain ELM1, stronger effect = lower value",0.854
same,normalized growth,"S. cerevisiae deletion strains, locus YKL067W, strain YNK1, stronger effect = lower value",0.876
same,normalized growth,"S. cerevisiae deletion strains, locus YKL101W, strain HSL1, stronger effect = lower value",0.83
same,normalized growth,"S. cerevisiae deletion strains, locus YKL193C, strain SDS22, stronger effect = lower value",0.991
same,normalized growth,[8],0.892
same,normalized growth,[9],0.813 (active)
same,normalized growth,"S. cerevisiae deletion strains, locus YLR133W, strain CKI1, stronger effect = lower value",0.795
same,normalized growth,"S. cerevisiae deletion strains, locus YLR403W, strain SFP1, stronger effect = lower value",0.742
same,normalized growth,"S. cerevisiae deletion strains, locus YML070W, strain DAK1, stronger effect = lower value",0.846
same,normalized growth,"S. cerevisiae deletion strains, locus YMR001C, strain CDC5, stronger effect = lower value",1
same,normalized growth,"S. cerevisiae deletion strains, locus YMR205C, strain PFK2 (second series), stronger effect = lower value",0.782
same,normalized growth,"S. cerevisiae deletion strains, locus YMR277W, strain FCP1, stronger effect = lower value",0.991
same,normalized growth,"S. cerevisiae deletion strains, locus YNL006W, strain LST8, stronger effect = lower value",1.02
same,normalized growth,"S. cerevisiae deletion strains, locus YNL020C, strain ARK1, stronger effect = lower value",0.811
same,normalized growth,"S. cerevisiae deletion strains, locus YNL161W, strain CBK1, stronger effect = lower value",0.998
same,normalized growth,"S. cerevisiae deletion strains, locus YNL183C, strain NPR1, stronger effect = lower value",0.763
same,normalized growth,[10],0.992
same,normalized growth,"S. cerevisiae deletion strains, locus YNL222W, strain SSU72, stronger effect = lower value",0.993
same,normalized growth,"S. cerevisiae deletion strains, locus YNL307C, strain MCK1 (second series), stronger effect = lower value",0.832
same,normalized growth,"S. cerevisiae deletion strains, locus YOL078W, strain AVO1, stronger effect = lower value",0.991
same,normalized growth,"S. cerevisiae deletion strains, locus YOL136C, strain PFK27, stronger effect = lower value",0.848
same,normalized growth,"S. cerevisiae deletion strains, locus YOR061W, strain CKA2, stronger effect = lower value",0.741
same,normalized growth,[11],0.853
same,normalized growth,[12],0.94
same,normalized growth,"S. cerevisiae deletion strains, locus YOR329C, strain SCD5, stronger effect = lower value",1
same,normalized growth,"S. cerevisiae deletion strains, locus YPL031C, strain PHO85, stronger effect = lower value",0.749
same,normalized growth,"S. cerevisiae deletion strains, locus YPL153C, strain RAD53, stronger effect = lower value",0.756
same,normalized growth,"S. cerevisiae deletion strains, locus YPL204W, strain HRR25, stronger effect = lower value",0.795
same,normalized growth,"S. cerevisiae deletion strains, locus YPL209C, strain IPL1, stronger effect = lower value",0.996
same,normalized growth,[13],0.797 (active)
same,normalized growth,"S. cerevisiae deletion strains, locus YPR025C, strain CCL1, stronger effect = lower value",0.99
same,normalized growth,"S. cerevisiae deletion strains, locus YPR106W, strain ISR1, stronger effect = lower value",0.991
same,normalized growth,"S. cerevisiae deletion strains, locus YPR111W, strain DBF20, stronger effect = lower value",0.981
same,normalized growth,"S. cerevisiae deletion strains, strain NNK1, stronger effect = lower value",0.99
same,normalized growth,"S. cerevisiae deletion strains, strain TSCII, stronger effect = lower value",1
Cc1cc(Cl)ccc1Oc1ccc(N)cn1,normalized growth,"S. cerevisiae deletion strains, locus YAL013W, strain DEP1, stronger effect = lower value",0.989
same,normalized growth,[14],0.977
same,normalized growth,[1],0.971
same,normalized growth,"S. cerevisiae deletion strains, locus YDR150W, strain NUM1, stronger effect = lower value",0.898
same,normalized growth,[15],0.993
same,normalized growth,[16],0.984
same,normalized growth,[3],0.486 (active)
same,normalized growth,[17],0.989
same,normalized growth,[18],0.977
same,normalized growth,[19],0.952
same,normalized growth,[20],0.928 (active)
same,normalized growth,[21],0.541 (active)
same,normalized growth,[22],0.986
same,normalized growth,[23],0.602 (active)
same,normalized growth,[24],0.544 (active)
same,normalized growth,[25],0.878
same,normalized growth,[26],0.992
same,normalized growth,[27],0.92
same,normalized growth,"S. cerevisiae deletion strains, locus YNL128W, strain TEP1, stronger effect = lower value",1
same,normalized growth,[28],0.99
same,normalized growth,[29],0.891
same,normalized growth,[30],1.01
same,normalized growth,[31],0.981
same,normalized growth,[32],0.938
same,normalized growth,[33],0.889
same,normalized growth,[34],0.917
same,normalized growth,[35],0.602 (active)
same,normalized growth,"S. cerevisiae strains, strain wild type, stronger effect = lower value",0.953
Nc1ccc(Oc2ccc(Cl)cc2C2CCCCC2)nc1,normalized growth,[14],0.821 (active)
same,normalized growth,[1],0.897 (active)
same,normalized growth,[15],0.845 (active)
same,normalized growth,[2],0.796
same,normalized growth,[16],0.855 (active)
same,normalized growth,[3],0.181 (active) and 0.708 (active)
same,normalized growth,[4],0.794 (active)
same,normalized growth,[5],0.766 (active)
same,normalized growth,[17],0.702 (active)
same,normalized growth,[6],0.849
same,normalized growth,[18],0.852 (active)
same,normalized growth,[7],0.787 (active)
same,normalized growth,[19],0.689 (active)
same,normalized growth,"S. cerevisiae deletion strains, locus YKL171W, strain NNK1, stronger effect = lower value",0.889
same,normalized growth,[20],0.658 (active)
same,normalized growth,[8],0.92
same,normalized growth,[21],0.386 (active)
same,normalized growth,[22],0.915 (active)
same,normalized growth,[23],0.451 (active)
same,normalized growth,[9],0.705
same,normalized growth,[24],0.355 (active)
same,normalized growth,[25],0.636 (active)
same,normalized growth,[26],0.935 (active)
same,normalized growth,[27],0.824 (active)
same,normalized growth,"S. cerevisiae deletion strains, locus YMR307W, strain GAS1, stronger effect = lower value",0.162 (active)
same,normalized growth,[28],0.905 (active)
same,normalized growth,[10],0.918
same,normalized growth,[29],0.528 (active)
same,normalized growth,[30],0.945
same,normalized growth,[31],0.601 (active)
same,normalized growth,[32],0.728 (active)
same,normalized growth,[11],0.879
same,normalized growth,[12],0.941
same,normalized growth,[33],0.745 (active)
same,normalized growth,[34],0.675 (active)
same,normalized growth,[13],0.748 (active)
same,normalized growth,[35],0.365 (active)
